Data as given in PubChem BioAssay.

System: XIP peptide (Xip251-270)
Assay: compounds binding XIP fragment 251-270 – biochemical, small-molecule microarray, fluorescence 635/667 nm, 0.5 µg/mL protein, primary screen (AID 1183)
Settings: fluorescence 635 nm, higher = more signal

Row | Structure (SMILES) | composite z-score
1 | C=C(C(=O)CC[C@H](OC(=O)c1cccnc1)c1cccc(OCCO)c1)C(C)C | 0.183
2 | CC(C)C(O)C1C=CC2C(=O)N(C)C(=O)C2N1N(c1ccccc1)c1ccccc1 (stereo unspecified) | 0.123
3 | O=C1O[C@@H](c2ccccc2)[C@@H](c2ccccc2)N2[C@@H](c3ccc(O)cc3)[C@]3(C(=O)Nc4ccccc43)[C@@H](C(=O)Nc3nc4ccccc4s3)[C@H]12 | 0.638
4 | COC(=O)[C@@]1(Cc2ccc(OC)cc2)[C@H]2c3cc(C(=O)N(C)C)n(Cc4ccccc4)c3C[C@H]2CN1C(=O)c1ccccc1 | -0.248
5 | CC1CC/C=C\[C@H]2OC34C=CCN(CCN5CCOCC5)C(=O)[C@H]3N(CCO)C(=O)[C@@H]4C2C(=O)O1 (stereo partly specified) | 0.829
6 | COC(=O)[C@]1(CCS(=O)(=O)c2ccccc2)N=C(c2ccc(OCCCO)cc2)O[C@@H]1c1ccccc1CN=[N+]=[N-] | 0.769
7 | CC(C)(C)OC(=O)CC[C@]1(C(=O)O)N=C(c2ccc(OCCCO)cc2)O[C@H]1c1ccccc1 | 0.543
8 | O=C1c2ccccc2[C@@]2(Cc3ccccc3N(C3CC3)C2=O)[C@H](c2ccc(CO)cc2)N1C1CCCCC1 | -0.76
9 | COCCOC(=O)N1C(=O)[C@@]2(c3ccccc31)[C@H](c1ccc(OCCO)cc1)N1[C@H](c3ccccc3)[C@H](c3ccccc3)OC(=O)[C@H]1[C@@H]2C(=O)Nc1nc2ccccc2s1 | 0.745
10 | [N-]=[N+]=Nc1ccccc1C[C@@]1(C(=O)O)N=C(c2ccc(OCCCO)cc2)O[C@@H]1c1ccccc1 | 0.707
11 | CCCNC(=O)[C@@]1(c2ccc([N+](=O)[O-])cc2)CC(=O)N(C2CCCCC2)[C@@H]1c1ccc(CO)cc1I | 0.845
12 | COc1ccc([Si](C)(C)[C@H]2[C@H](CCn3cc([C@H](O)c4ccccc4)nn3)O[C@@]3(C(=O)N(Cc4ccc(N5CCOC5=O)cc4)c4ccccc43)[C@@H]2C)cc1 | 0.103
13 | COCCCNC(=O)[C@@]1(Sc2ccc(C)cc2)CC(=O)N(Cc2cc(C(F)(F)F)cc(C(F)(F)F)c2)[C@@H]1c1ccc(CO)cc1 | 0.634
14 | C=CCC(OC(C)=O)[C@@H]1[C@@H](N(Cc2cc3ccccc3o2)C(=O)Cc2ccc(F)cc2)c2cc(OCCCO)ccc2N1C(=O)c1ccc2ccccc2n1 (stereo partly specified) | -0.442
15 | CCCCC(=C=CC[C@@H](O)c1ccc(OCCO)cc1)C[C@@H](O)COCc1ccccc1 | 0.408
16 | O=C1O[C@@H](c2ccccc2)[C@@H](c2ccccc2)N2[C@@H](c3ccc(O)cc3)[C@]3(C(=O)Nc4ccc(C#CCCO)cc43)[C@@H](C(=O)NC[C@H](O)c3ccccc3)[C@H]12 | 0.478
17 | [N-]=[N+]=Nc1ccccc1[C@@H]1OC(c2ccc(OCCCO)cc2)=N[C@]1(CCS(=O)(=O)c1ccccc1)C(=O)NCCN1CCOCC1 | 0.433
18 | COCCCNC(=O)[C@@H]1c2ccccc2C(=O)N(Cc2ccccc2C(F)(F)F)[C@H]1c1ccc(CO)cc1 | -0.149
19 | NC(=O)N1C(=O)C2C(C1=O)C1C=C(CCCO)C2C(c2cccs2)N1Cc1cc2c(cc1Br)OCO2 (stereo unspecified) | 0.231
20 | CCOC(=O)C[C@H]1[C@H](OC(=O)c2ccccc2-c2ccccc2)[C@@H](NC(=O)CC(C)C)c2cc(OCCCO)ccc2N1C(=O)c1ccc2ccccc2n1 | 0.0366
21 | CN1C(=O)C2C=CC(C(O)C3CCCCC3)N(N3CCCCC3)C2C1=O (stereo unspecified) | 0.803
22 | CO[C@H]1O[C@H](CO)[C@@H](OC(=O)Nc2ccc(C(F)(F)F)cc2)[C@H](OC(=O)Nc2ccc3c(c2)OCO3)[C@H]1OC(=O)Nc1ccc2c(c1)OCO2 | 0.898
23 | NCCCCCCNC(=O)[C@@H]1C[C@@H]2C(=O)N3CCC[C@H]3C(=O)N2[C@@H]1c1ccc(O)cc1 | 0.664
24 | COC(=O)C(CC#Cc1ccc2c(c1)[C@]1(C(=O)N2)[C@H](C(=O)O)[C@H]2C(=O)O[C@H](c3ccccc3)[C@H](c3ccccc3)N2[C@@H]1c1ccccc1OCCO)C(=O)OC | 0.853
25 | CCOC(=O)[C@H]1C/C=C/C[C@H](C(=O)OCC)C(=O)O[C@H]2[C@@H](OC)O[C@H](CO)[C@@H](OC(=O)CCc3ccccc3)[C@@H]2OC1=O | 0.486
26 | C[C@]12C(=O)N(CCCCCCO)[C@@H]3C(=O)N(c4ccc(Cl)cc4)CC=CC31O[C@@H]1/C=C\CCCOC(=O)C12 (stereo partly specified) | -0.0821

System: not listed separately
Assay: blood-stage malaria parasite viability loss – strain 3D7, DAPI fluorescence, 100 nL, primary screen (AID 1184);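 note: parasites grown inside human red blood cells in medium with human serum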
Settings: P. falciparum 3D7 growth, 3 d, higher = more signal

Row | Structure (SMILES) | z-score
27 | O=C1c2ccccc2[C@](Cc2ccccc2I)(C(=O)NCc2ccccc2)[C@H](c2ccc(CO)cc2)N1C1CCCCC1 | -1.34
28 | COc1ccc(C(O)C2C=CC3C(=O)N(C)C(=O)C3N2N2CCCCC2)cc1 (stereo unspecified) | -0.0513
29 | C=C1C2CC3C(=C4C(CO[C@@H]4[C@H]4CCCN4S(=O)(=O)c4ccccc4[N+](=O)[O-])C4C(=O)N(C)C(=O)C34)CC2C(=O)N1C (stereo partly specified) | 0.769
30 | COCCOC(=O)N1C(=O)[C@@]2(c3cc(C#CC4=CCCCC4)ccc31)[C@H](c1ccc(O)cc1)N1[C@H](c3ccccc3)[C@H](c3ccccc3)OC(=O)[C@H]1[C@@H]2C(=O)Nc1nc2ccccc2s1 | -1.32
31 | C[C@H]1C2=C3C(CC[C@H]4C(OCc5ccc(F)cc5C(F)(F)F)OC[C@](C)([C@@H]34)N(C(=O)OC(C)(C)C)C2)C(CO)C1CO (stereo partly specified) | -0.736
32 | COCCOC(=O)N1C(=O)[C@@]2(c3cc(C#CC4(O)CCCCCC4)ccc31)[C@H](C(=O)N1CCCCCCC1)[C@H]1C(=O)O[C@H](c3ccccc3)[C@H](c3ccccc3)N1[C@@H]2c1ccc(OCCO)cc1 | -2.3
33 | COCCOC(=O)N1C(=O)[C@@]2(c3cc(C#CC4(O)CCCCCC4)ccc31)[C@H](C(N)=O)[C@H]1C(=O)O[C@H](c3ccccc3)[C@H](c3ccccc3)N1[C@@H]2c1ccccc1OCCO | -2.19
34 | CC(=O)N1Cc2ccccc2C[C@]2(N=C(c3ccc(OCCCO)cc3)O[C@@H]2c2ccccc2)C1=O | -1.42
35 | O=C1OCC=C[C@H]2OC34C=CCN(c5ccc(Cl)cc5)C(=O)[C@H]3N(CCCCCO)C(=O)[C@@H]4[C@@H]12 (stereo partly specified) | -0.826
36 | C=C(C(=O)CC[C@H](OC(=O)c1cccnc1)c1cccc(OCCO)c1)C(C)C | -2.09
37 | CC(C)C(O)C1C=CC2C(=O)N(C)C(=O)C2N1N(c1ccccc1)c1ccccc1 (stereo unspecified) | 0.0202
38 | O=C1O[C@@H](c2ccccc2)[C@@H](c2ccccc2)N2[C@@H](c3ccc(O)cc3)[C@]3(C(=O)Nc4ccccc43)[C@@H](C(=O)Nc3nc4ccccc4s3)[C@H]12 | -0.247
39 | COC(=O)[C@@]1(Cc2ccc(OC)cc2)[C@H]2c3cc(C(=O)N(C)C)n(Cc4ccccc4)c3C[C@H]2CN1C(=O)c1ccccc1 | -0.921
40 | CC1CC/C=C\[C@H]2OC34C=CCN(CCN5CCOCC5)C(=O)[C@H]3N(CCO)C(=O)[C@@H]4C2C(=O)O1 (stereo partly specified) | 0.055
41 | COC(=O)[C@]1(CCS(=O)(=O)c2ccccc2)N=C(c2ccc(OCCCO)cc2)O[C@@H]1c1ccccc1CN=[N+]=[N-] | -2.2
42 | CC(C)(C)OC(=O)CC[C@]1(C(=O)O)N=C(c2ccc(OCCCO)cc2)O[C@H]1c1ccccc1 | -1.62
43 | O=C1c2ccccc2[C@@]2(Cc3ccccc3N(C3CC3)C2=O)[C@H](c2ccc(CO)cc2)N1C1CCCCC1 | -0.323
44 | COCCOC(=O)N1C(=O)[C@@]2(c3ccccc31)[C@H](c1ccc(OCCO)cc1)N1[C@H](c3ccccc3)[C@H](c3ccccc3)OC(=O)[C@H]1[C@@H]2C(=O)Nc1nc2ccccc2s1 | -0.365

Row | Structure (SMILES) | z-score
45 | [N-]=[N+]=Nc1ccccc1C[C@@]1(C(=O)O)N=C(c2ccc(OCCCO)cc2)O[C@@H]1c1ccccc1 | -0.188
46 | CCCNC(=O)[C@@]1(c2ccc([N+](=O)[O-])cc2)CC(=O)N(C2CCCCC2)[C@@H]1c1ccc(CO)cc1I | -1.66
47 | COc1ccc([Si](C)(C)[C@H]2[C@H](CCn3cc([C@H](O)c4ccccc4)nn3)O[C@@]3(C(=O)N(Cc4ccc(N5CCOC5=O)cc4)c4ccccc43)[C@@H]2C)cc1 | -2.29
48 | COCCCNC(=O)[C@@]1(Sc2ccc(C)cc2)CC(=O)N(Cc2cc(C(F)(F)F)cc(C(F)(F)F)c2)[C@@H]1c1ccc(CO)cc1 | -0.0611
49 | C=CCC(OC(C)=O)[C@@H]1[C@@H](N(Cc2cc3ccccc3o2)C(=O)Cc2ccc(F)cc2)c2cc(OCCCO)ccc2N1C(=O)c1ccc2ccccc2n1 (stereo partly specified) | 0.774
50 | CCCCC(=C=CC[C@@H](O)c1ccc(OCCO)cc1)C[C@@H](O)COCc1ccccc1 | -2.73
51 | O=C1O[C@@H](c2ccccc2)[C@@H](c2ccccc2)N2[C@@H](c3ccc(O)cc3)[C@]3(C(=O)Nc4ccc(C#CCCO)cc43)[C@@H](C(=O)NC[C@H](O)c3ccccc3)[C@H]12 | -0.656
52 | [N-]=[N+]=Nc1ccccc1[C@@H]1OC(c2ccc(OCCCO)cc2)=N[C@]1(CCS(=O)(=O)c1ccccc1)C(=O)NCCN1CCOCC1 | -2.67
53 | COCCCNC(=O)[C@@H]1c2ccccc2C(=O)N(Cc2ccccc2C(F)(F)F)[C@H]1c1ccc(CO)cc1 | 0.226
54 | NC(=O)N1C(=O)C2C(C1=O)C1C=C(CCCO)C2C(c2cccs2)N1Cc1cc2c(cc1Br)OCO2 (stereo unspecified) | 0.376
55 | CCOC(=O)C[C@H]1[C@H](OC(=O)c2ccccc2-c2ccccc2)[C@@H](NC(=O)CC(C)C)c2cc(OCCCO)ccc2N1C(=O)c1ccc2ccccc2n1 | 1.65
56 | CN1C(=O)C2C=CC(C(O)C3CCCCC3)N(N3CCCCC3)C2C1=O (stereo unspecified) | -0.151
57 | CO[C@H]1O[C@H](CO)[C@@H](OC(=O)Nc2ccc(C(F)(F)F)cc2)[C@H](OC(=O)Nc2ccc3c(c2)OCO3)[C@H]1OC(=O)Nc1ccc2c(c1)OCO2 | -1.76
58 | NCCCCCCNC(=O)[C@@H]1C[C@@H]2C(=O)N3CCC[C@H]3C(=O)N2[C@@H]1c1ccc(O)cc1 | 1.42
59 | COC(=O)C(CC#Cc1ccc2c(c1)[C@]1(C(=O)N2)[C@H](C(=O)O)[C@H]2C(=O)O[C@H](c3ccccc3)[C@H](c3ccccc3)N2[C@@H]1c1ccccc1OCCO)C(=O)OC | -2.06
60 | CCOC(=O)[C@H]1C/C=C/C[C@H](C(=O)OCC)C(=O)O[C@H]2[C@@H](OC)O[C@H](CO)[C@@H](OC(=O)CCc3ccccc3)[C@@H]2OC1=O | -1.24
61 | C[C@]12C(=O)N(CCCCCCO)[C@@H]3C(=O)N(c4ccc(Cl)cc4)CC=CC31O[C@@H]1/C=C\CCCOC(=O)C12 (stereo partly specified) | -0.692
